# Measurements from PubChem BioAssay (NCATS).
# Records with an inconclusive call do not appear. Where a call stands in place of a potency, no number is given. Values without a mark were called inactive. The source made the active and inactive calls. The call rests on the fitted dose curve; in most records, active means well fitted curve in the direction sought with a large enough effect; inconclusive means small, poorly fitted or top-dose-only effect, or another doubt; inactive means no such curve, though single readings can be large; an effect the other way counts as inactive or inconclusive.
# Tests used:
# [1] = test system: Zika virus NS2B-NS3 protease (unlinked complex); experiment: Primary screen GU Rhodamine qHTS for Zika virus inhibitors: Unlinked NS2B-NS3 protease assay (AID 1347159); further: nearly all actives have a fitted effect of over 60% in size; further: potency means the concentration at half of the fitted maximal effect
# Method in brief: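 Percent inhibition derives from the 15-min fluorescence change (ex 480, em 540 nm), normalized to no-enzyme and no-inhibitor wells. Reactions contained 25 nM NS2B-NS3 complex and 1.5 microM substrate in 10 mM Tris-HCl pH 8.0.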
# [2] = test system: Zika virus NS2B-NS3 protease (linked construct); experiment: Primary screen NINDS Rhodamine qHTS for Zika virus inhibitors (AID 1347160); further: nearly all actives have a fitted effect of over 55% in size; further: potency means the concentration at half of the fitted maximal effect
# Method in brief: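 In 10 mM Tris-HCl pH 8.0 containing 0.01% Tween 20, linked NS2B-NS3 protease (25 nM final) is exposed to test compounds for 15 min. Cleavage of 1.5 microM Rhodamine110 substrate is tracked by fluorescence over 15 min.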
# [3] = Confirmatory screen NINDS Rhodamine qHTS for Zika virus inhibitors (AID 1347161); further: nearly all actives have a fitted effect of over 60% in size; further: potency means the concentration at half of the fitted maximal effect;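 on activity change, negative = inhibition: purified Zika NS2B-NS3 protease with linked NS2B cofactor domain and Rhodamine110 peptide substrate; series mostly up to about 110 µM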
# Method in brief: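 Purified NS2B-NS3 protease with the NS2B hydrophilic domain joined by a flexible linker (25 nM) in 10 mM Tris-HCl pH 8.0, 0.01% Tween 20, preincubated 15 min at RT with compound; Rhodamine110 peptide substrate 1.5 µM; fluorescence change over 15 min; 4-parameter Hill fit.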
# [4] = Vero cells viability qHTS for Zika virus inhibitors (AID 1347167); further: potency means the concentration at half of the fitted maximal effect
# Method in brief: (§1)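 Counter-screen for cytotoxicity of hits from NS2B-NS3 protease qHTS. Overnight-attached cells (2.5 x 10^5 cells/mL, DMEM/4% FBS) were dosed in titration, incubated 24 to 48 hours, then assayed by CellTiter Glo.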
# [5] = HepG2 cells viability qHTS for Zika virus inhibitors (AID 1347168); further: potency means the concentration at half of the fitted maximal effect
# Method in brief: as §1
# [6] = qHTS to identify inhibitors of the type 1 interferon - major histocompatibility complex class I in skeletal muscle: primary screen against the NCATS Mechanism Interrogation Plate v5.0 (MIPE) Libary (AID 1347411); further: nearly all actives have a fitted effect of over 65% in size; further: potency means the concentration at half of the fitted maximal effect
# Method in brief: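 Immortalized human myoblasts (C25cl48) with HiBit knocked into endogenous HLA-B*08:01 were stimulated with 4 ng/ml IFN-beta and given compounds in 11-point 1:3 titration from 46 uM. After 24 h at 37 C, lytic HiBiT luminescence was read.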
# [7] = target: Calcium and integrin-binding protein 1 (Homo sapiens) (UniProt Q99828); experiment: Primary qHTS for Identification of Calcium Integrin Binding Protein 1 (CIB1) Competitor (AID 1508620);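 further: GST tagged CIB1 binding a fluorescein labelled alphaIIb integrin peptide tracer; top concentration of the series differs between compounds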
# Method in brief: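 Fluorescence polarization competition: CIB1-GST (1 uM final) preincubated with compound 15 min at room temperature, then FITC-labeled alphaIIb peptide (100 nM final) added for another 15 min. Polarization read at Ex 480/Em 540.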
# [8] = test system: Zika virus NS2B-NS3 protease (linked); experiment: 384 well plate NINDS AMC confirmatory qHTS for Zika virus inhibitors (AID 1347163); further: nearly all actives have a fitted effect of over 50% in size; further: potency means the concentration at half of the fitted maximal effect;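 on activity change, negative = inhibition: linked protease at 5 30 or 60 nM final depending on run; fluorescence of AMC released from Ac-VKTGKR-AMC peptide cleaved by the protease; top concentration of the series differs between compounds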
# Method in brief: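 Linked NS2B-NS3 protease (final 5 nM, 30 nM or 60 nM) was preincubated with compounds (final up to 1 mM) for ~15 minutes. Ac-VKTGKR-AMC substrate (final 30 microM) then reacted for 25 minutes at room temperature in the dark. Fluorescence (ex 355/em 460 nm) was normalized to no-enzyme and no-inhibitor controls.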
# [9] = test system: Zika virus NS2B-NS3 protease (linked construct); experiment: 384 well plate NINDS Rhodamine confirmatory qHTS for Zika virus inhibitors (AID 1347164);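 further: fluorescence from protease cleavage of Ac-LKRR-rhodamine 110 substrate; potency means the concentration at half of the fitted maximal effect; nearly all actives have a fitted effect of over 65% in size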
# Method in brief: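 Fluorescence read at ex 485 nm/em 538 nm, 25 min after adding 10 microM Ac-LKRR-Rd substrate at room temperature in the dark; signal normalized to no-enzyme and no-inhibitor controls. Enzyme final 5, 30 or 60 nM; compounds, ~15 min preincubation.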
# [10] = Tertiary RLuc qRT-PCR qHTS assay for Zika virus inhibitors (AID 1347169); further: potency means the concentration at half of the fitted maximal effect; nearly all actives have a fitted effect of over 55% in size
# Method in brief: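 Luminescence read-out: live-cell Renilla luciferase substrate applied to infected Vero cells, signal measured after 1-1.5 hrs. Cells had received compound before ZIKV-RLuc (Cambodian strain, MOI 1-2) infection and were incubated 48-72 hrs at 37 degrees C.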
# Sequence of Calcium and integrin-binding protein 1 (Homo sapiens) (Q99828 whole entry, looked up): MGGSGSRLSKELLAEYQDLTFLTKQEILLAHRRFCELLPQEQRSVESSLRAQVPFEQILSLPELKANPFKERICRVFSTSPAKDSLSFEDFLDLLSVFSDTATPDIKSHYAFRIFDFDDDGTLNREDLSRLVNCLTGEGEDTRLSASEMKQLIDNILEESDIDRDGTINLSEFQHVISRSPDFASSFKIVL
compound,measurement,setting,value
Cc1ccc(C(=O)Nc2cccc(C(F)(F)F)c2)cc1-c1ccc2nc(NCCN3CCOCC3)ncc2c1,Potency,[1],inactive
same,Potency,[2],inactive
same,Potency,[3],inactive
same,Potency,[4],inactive
same,Potency,[5],8.27 µM (active)
same,Potency,[6],5.87 µM (active)
same,outcome,[7],inactive
COCCOc1ccc2c(c1)ncn2-c1ccc2cccc(N3CCC(N)CC3)c2n1,Potency,[1],inactive
same,Potency,[2],inactive
same,Potency,[6],1.86 µM (active)
same,outcome,[7],inactive
COc1cc(C(=O)N2CCC(N3CCN(C)CC3)CC2)ccc1Nc1ncc2c(n1)N(C)c1ccccc1C(=O)N2C,Potency,[1],inactive
same,Potency,[2],inactive
same,Potency,[6],23.4 µM (active)
same,outcome,[7],inactive
Nc1nc(Nc2ccc(S(N)(=O)=O)cc2)nn1C(=O)c1c(F)cccc1F,Potency,[1],inactive
same,Potency,[2],inactive
same,Potency,[6],4.15 µM (active)
same,outcome,[7],inactive
Cc1cc(Nc2cc(CN3CCOCC3)c3nc(C)c(Cc4ccc(Cl)cc4F)n3n2)n[nH]1,Potency,[1],inactive
same,Potency,[2],inactive
same,Potency,[6],5.23 µM (active)
same,outcome,[7],inactive
C=CC(=O)N1CCC[C@@H](n2nc(-c3ccc(Oc4ccccc4)cc3)c3c(N)ncnc32)C1,Potency,[1],inactive
same,Potency,[2],inactive
COc1cc2nccc(Oc3ccc(NC(=O)C4(C(=O)Nc5ccc(F)cc5)CC4)cc3)c2cc1OC,Potency,[1],inactive
same,Potency,[2],inactive
same,Potency,[6],8.29 µM (active)
same,outcome,[7],inactive
O=C(O)C1(Cc2cccc(Nc3nccs3)n2)CCC(Oc2cccc(Cl)c2F)CC1 (stereo not given),Potency,[1],6.31 µM (active)
same,Potency,[2],4.47 µM (active)
same,Potency,[3],3.5 µM (active)
same,Potency,[8],3.16 µM (active)
same,Potency,[9],14.1 µM (active)
same,Potency,[4],inactive
same,Potency,[5],inactive
same,Potency,[6],inactive
same,outcome,[7],inactive
Fc1cc(-c2cccc3ncc(-c4cnn(C5CCNCC5)c4)nc23)cc(F)c1CN1CCOCC1,Potency,[1],inactive
same,Potency,[2],inactive
same,Potency,[6],11.7 µM (active)
CCn1cc(-c2ccnc3[nH]c(-c4cccc(CN(C)C)c4)cc23)c(-c2ccc(NC(=O)N(C)C)cc2)n1,Potency,[1],inactive
same,Potency,[2],inactive
same,Potency,[3],inactive
same,Potency,[4],inactive
same,outcome,[7],inactive
COc1ccc(-n2nc(C(N)=O)c3c2C(=O)N(c2ccc(N4CCCCC4=O)cc2)CC3)cc1,Potency,[1],inactive
same,Potency,[2],inactive
same,Potency,[6],inactive
same,outcome,[7],inactive
Nc1cccc(-c2cc3c(Oc4cccc(O)c4)ncnc3[nH]2)c1,Potency,[1],inactive
same,Potency,[2],inactive
same,Potency,[6],13.1 µM (active)
same,outcome,[7],inactive
Cn1c(CNc2ccc(C(=N)N)cc2)nc2cc(C(=O)N(CCC(=O)O)c3ccccn3)ccc21,Potency,[1],inactive
same,Potency,[2],inactive
same,"activity change, negative = inhibition",[6],5.59% [at 0.314 µM]
same,outcome,[7],inactive
CC(C)Nc1cc(C(F)(F)F)cc2nc(NC(=O)c3cccnc3)nn12,Potency,[1],inactive
same,Potency,[2],inactive
same,Potency,[6],inactive
same,outcome,[7],inactive
O=C(Nc1cc(C(F)(F)F)cc(C(F)(F)F)c1)c1cc(Cl)ccc1O,Potency,[1],2.82 µM (active)
same,Potency,[2],7.94 µM (active)
same,Potency,[3],7.84 µM (active)
same,Potency,[8],inactive
same,Potency,[9],35.5 µM (active)
same,Potency,[4],1.47 µM (active)
same,Potency,[10],0.415 µM (active)
same,outcome,[7],inactive
CS(=O)(=O)N1CCN(Cc2cc3nc(-c4cccc5[nH]ncc45)nc(N4CCOCC4)c3s2)CC1,Potency,[1],inactive
same,Potency,[2],inactive
CNC(=O)c1ccc(N2C(=S)N(c3cnc(C#N)c(C(F)(F)F)c3)C(=O)C23CCC3)cc1F,Potency,[1],inactive
same,Potency,[2],inactive
same,Potency,[6],inactive
same,outcome,[7],inactive
CN1CCN(Cc2ccc(NC(=O)Nc3ccc(Oc4cc(NC(=O)C5CC5)ncn4)cc3)cc2C(F)(F)F)CC1,Potency,[1],inactive
same,Potency,[2],inactive
same,Potency,[6],0.415 µM (active)
same,outcome,[7],inactive
Cc1ccc(CN2CCNCC2)cc1NC(=O)CNc1ccc(F)c(F)c1,Potency,[1],inactive
same,Potency,[2],inactive
same,Potency,[6],inactive
same,outcome,[7],inactive
Cc1cn2cc(C(=O)N(C)CCO)cc(N[C@@H]3CCOc4cccc(C)c43)c2n1,Potency,[1],inactive
same,Potency,[2],inactive
same,Potency,[6],inactive
same,outcome,[7],inactive
O=C(O)CCCc1c[nH]c2ccccc12,Potency,[1],inactive
same,Potency,[2],inactive
same,Potency,[6],inactive
same,outcome,[7],inactive
CCS(=O)(=O)c1cccc(-c2cc(C(=O)NC3CCN(C)CC3)c(C)c3[nH]c4ncc(C)cc4c23)c1,Potency,[1],inactive
same,Potency,[2],inactive
same,Potency,[3],inactive
same,Potency,[4],inactive
same,Potency,[5],20.8 µM (active)
same,Potency,[6],1.86 µM (active)
same,outcome,[7],inactive
c1nc2nc(Nc3ccc(N4CCOCC4)cc3)nc(NC3CCCCC3)c2[nH]1,Potency,[1],inactive
same,Potency,[2],inactive
same,Potency,[6],2.94 µM (active)
same,outcome,[7],inactive
O=C(c1ccc(Nc2nccc(-c3cc4ccccc4s3)n2)cc1)N1CCC(N2CCCC2)CC1,Potency,[1],inactive
same,Potency,[2],inactive
same,Potency,[6],5.23 µM (active)
same,outcome,[7],inactive
O=C(O)Cn1nnc(-c2cc(N3CCC(Oc4cc(F)ccc4Br)CC3)no2)n1,Potency,[1],22.4 µM (active)
same,Potency,[2],inactive
same,Potency,[3],35 µM (active)
same,Potency,[8],inactive
same,Potency,[9],79.4 µM (active)
same,Potency,[10],1.17 µM (active)
same,Potency,[6],inactive
same,outcome,[7],inactive
